Source: PubChem BioAssay (The Scripps Research Institute Molecular Screening Center)
Shown is part of a subset that was picked to be rich in hits.
GBA activity up = glucocerebrosidase activity enhancement; hit rate 0.44% among 30,000; AID 784; L444P Gaucher fibroblasts, 4-MU-glucoside fluorescence, 3 days; activation, % at 10 µM; in the data active means activation above about 65%;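 further: 0% = vehicle wells and 100% = positive control wells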
Target sequence (P04062 whole entry L483P): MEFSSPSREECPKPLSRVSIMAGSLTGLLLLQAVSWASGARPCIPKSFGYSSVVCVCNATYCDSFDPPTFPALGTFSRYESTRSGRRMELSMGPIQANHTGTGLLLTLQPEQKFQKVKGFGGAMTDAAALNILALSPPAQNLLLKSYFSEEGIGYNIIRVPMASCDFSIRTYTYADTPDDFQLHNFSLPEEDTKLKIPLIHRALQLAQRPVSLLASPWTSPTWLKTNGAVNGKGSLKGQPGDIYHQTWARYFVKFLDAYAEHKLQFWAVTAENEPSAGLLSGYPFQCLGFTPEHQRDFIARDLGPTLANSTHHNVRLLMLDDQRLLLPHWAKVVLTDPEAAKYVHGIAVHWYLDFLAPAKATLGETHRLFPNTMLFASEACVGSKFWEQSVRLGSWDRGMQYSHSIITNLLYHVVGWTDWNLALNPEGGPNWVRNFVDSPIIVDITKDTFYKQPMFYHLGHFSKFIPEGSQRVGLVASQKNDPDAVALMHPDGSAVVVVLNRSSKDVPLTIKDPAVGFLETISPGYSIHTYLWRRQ
Numbers without * were called inactive.

SMILES	GBA activity up
CCN(CC)S(=O)(=O)c1cc(Br)ccc1OC	-7
CCCNS(=O)(=O)c1ccc(C(=O)NCC2CCCO2)cc1 (centres undefined)	-30
N#CN(CC(N)=O)c1nc(N2CCCCC2)nc(N2CCCCC2)n1	-1
CCCCN1C(=O)C2C(C(=O)Nc3cccc(OC)c3)C3C=CC2(O3)C1C(=O)NC1CCCCC1C (centres undefined)	-3
Nc1nc(-c2ccc(Cl)cc2)nn1C(=O)c1cccnc1	15
COc1ccc(NC(=O)CN2CCN(S(=O)(=O)c3ccc(C(C)C)cc3)CC2)cc1OC	66*
Cc1cc(NC(=O)CC23CC4CC(C2)CC(CC(=O)Nc2cc(C)on2)(C4)C3)no1	5
N#CCc1ccc(NC(=O)Nc2cccc(Cl)c2)cc1	70*
CCCc1nnc(SCc2ccc(OC)cc2)n1N	-3
COC(=O)CN1CCN(C(=O)c2ccc(F)cc2)c2ccccc2C1	106*
CN(CC(=O)Nc1ccc(F)c(F)c1)S(=O)(=O)c1cccc2nsnc12	121*
Cc1cccc(-n2nnc(C(=O)NCc3ccccn3)c2N)c1	-2
CCOC(=O)c1ccc(NC(=O)NC2CC3CCC(C2)N3Cc2nnnn2C(C)(C)C)cc1 (centres undefined)	12
O=c1oc2ccccc2cc1C1=Nn2c(nnc2-c2cccnc2)SC1	-9
CCc1nn(CC(=O)N2CCN(Cc3ccc4c(c3)OCO4)CC2)c(=O)c2cc3occc3n12	-14
COC(=O)C1(CCSC)NC(c2ccco2)C2C(=O)N(C)C(=O)C21 (centres undefined)	3
CCOCCCNC(=O)c1cn(C)c(=O)c2cc(OC)c(OC)cc12	-53
c1ccc(Cn2c(CNc3nc4ccccc4n3CCN3CCOCC3)nc3ccccc32)cc1	-21
O=C(CCCn1c(=S)[nH]c2cc3c(cc2c1=O)OCO3)N1CCN(c2ncccn2)CC1	79*
O=C(CCCn1c(=S)[nH]c2cc3c(cc2c1=O)OCO3)N1CCN(c2ccc(F)cc2)CC1	-21
Cc1noc(C)c1C(=O)OCC(=O)c1cc(C)n(Cc2ccccc2Cl)c1C	10
O=C(NCC(=O)N(Cc1cccs1)C(C(=O)NC1CCCC1)c1ccco1)c1cccs1 (centres undefined)	-3
COC(=O)c1cn(NC(=O)c2ccncc2)c(=O)c2ccccc12	74*
Cc1sc2nc3c(C(=O)N4CCN(c5ncccn5)CC4)cccn3c(=O)c2c1C	-59
CCCCN(CC)CCCNC(=O)c1cc2cc3ccc(OC)cc3nc2o1	123*
SMILES	GBA activity up
CCCn1c(SCC(=O)N2CCCCC2)nnc1-c1ccco1	-44
COc1cccc(NC(=O)CCS(=O)(=O)c2cccs2)c1	15
CCOC(=O)Cn1cnc2sc3c(c2c1=O)CCC3	-14
O=C(Oc1ccccc1)c1cc2ccccc2o1	-3
CC(C)C(NS(=O)(=O)c1cccs1)C(=O)N1CCc2ccccc2C1 (centres undefined)	-24
COCCn1c(=O)c2c(nc3n2CCN3c2ccc(C)cc2)n(C)c1=O	-8
CC1(C)CC(=O)N(CC(=O)O)c2ccccc2S1	88*
CCOc1ccc(NC(=O)CCN2CCCCC2)cc1	-10
Cc1ccc(-c2[nH]nc3c2C(c2ccc(OC(=O)N4CCOCC4)cc2)C(C#N)=C(N)O3)cc1 (centres undefined)	-35
Cc1onc(-c2ccccc2Cl)c1C(=O)OCC(=O)N1CCCc2ccccc21	-13
O=C(COC(=O)Cc1cccs1)Nc1ccccc1	-2
O=C(CCS(=O)(=O)c1cccc2nonc12)NCCc1ccccc1	-8
Cn1c(Sc2nc3ccccc3n2C)nc2ccccc21	-20
Cc1cc(NC(=O)CN2CCN(c3ccccc3O)CC2)no1	7
O=C(CN1CCCCC1)Nc1cccc(Br)c1	-9
CC(=O)Nc1nc(C)nc(C)c1C(C)=O	-3
Cc1ccccc1CS(=O)(=O)CCC(=O)NCc1ccccn1	-27
O=C(COC(=O)C1CCCCC1C(=O)N1CCc2ccccc21)NCc1ccco1 (centres undefined)	6
COCCn1c(CN2CCN(c3ccccc3F)CC2)nc2c1c(=O)n(C)c(=O)n2C	-4
Cc1cc2ccccc2c(=O)n1CC(=O)NCC(=O)N1CCN(c2ccccc2)CC1	75*
Cc1ccnc2nc(C(=O)N3CCN(S(=O)(=O)c4ccccc4)CC3)nn12	-21
O=C(O)c1ccccc1-c1ccccc1C(=O)NCc1ccco1	6
Cc1ccc(C)c(S(=O)(=O)C(C#N)c2nc3ccccc3nc2N2CCCC2)c1 (centres undefined)	13
C=CCOc1cccc(C2/C(=C(/O)c3ccccc3)C(=O)C(=O)N2CCCN2CCOCC2)c1 (centres undefined)	-18
O=C(O)CN1C(=O)C2(OCCCO2)c2ccccc21	4
SMILES	GBA activity up
COC(=O)c1cnn(C(=O)c2cc(OC)ccc2Br)c1N	9
Cc1cc2ccccc2c(=O)n1CC(=O)N1CCN(c2cccc(Cl)c2)CC1	-13
COc1cccc(-c2cc(C(F)(F)F)nc(NCc3ccco3)n2)c1	106*
O=C(Cn1c(CN2CCCCC2)nc2ccccc2c1=O)NCc1ccco1	-5
COc1ccc2cc3cc(C(=O)NCCCN4CCOCC4)oc3nc2c1	11
CN(CC(=O)NCCN1CCN(Cc2ccccc2)CC1)S(=O)(=O)c1cccc2nsnc12	17
O=C(Nc1ccccc1N1CCCC1)c1cc2ccccc2o1	-30
c1ccc2c(c1)ncn2CCn1cnc2ccccc21	-21
CC1N=C2c3ccccc3N=C(SCc3cc(=O)n4ccccc4n3)N2C1=O (centres undefined)	-11
O=C(CCNS(=O)(=O)c1cccc2nsnc12)NC1CCN(Cc2ccccc2)CC1	86*
Cc1cc(C)nc(Sc2nc(C)nc3c2oc2ccccc23)n1	136*
Cc1cc(NS(=O)(=O)c2ccc(NC(=O)CCN3C(=O)c4ccccc4C3=O)cc2)no1	93*
Cc1nnc(Sc2nc(Sc3nnc(C)s3)nc(N3CCN(C)CC3)n2)s1	-18
CC(=O)Nc1cccc(NC(=O)C2CCCN2C(=O)Nc2cccc(C)c2)c1 (centres undefined)	-10
N#Cc1ccc(CSc2nnc(-c3cnccn3)o2)cc1	-20
CN(C)CCNC(=O)c1cc2cc(Br)ccc2oc1=O	-4
CCN1CCN(CCCNC(=O)c2cc3cc4ccc(OC)cc4nc3o2)CC1	94*
Clc1ccc(C2=Nn3c(nnc3-c3cccnc3)SC2)s1	-14
Cc1nnc(NC(=O)C2CCCN(c3ncccn3)C2)s1 (centres undefined)	-3
COc1cc2c(C(=O)NCCCN3CCN(c4cccc(Cl)c4)CC3)cn(C)c(=O)c2cc1OC	85*
CCOC(=O)CC(N)c1ccc2c(c1)OCO2 (centres undefined)	-10
O=C(Nc1ccc(OC(F)(F)F)cc1)C1CCCN(S(=O)(=O)c2cccnc2)C1 (centres undefined)	10
Cc1nc(SCC(=O)N2CCN(c3ccccc3)CC2)c2c(=O)n(C)c(=O)n(C)c2n1	-12
CC(=O)N1C(C(=O)O)CSC1c1cccc(C)c1 (centres undefined)	122*
CC(C)c1nc(SCC(=O)NCc2ccc3c(c2)OCO3)c2c(=O)n(C)c(=O)n(C)c2n1	1
